The values below come from PubChem BioAssay AID504465 (National Center for Advancing Translational Sciences (NCATS), 2011).

In all, about 2,100 compounds went through this assay and about 210 (10%) were called active. About 53% were inconclusive and are not listed. Calls follow the shape of the dose curve; as a rule, active = well fitted inhibition curve with a large enough effect; inconclusive = small, poorly fitted or top-dose-only effect, or effect the other way; inactive = no such curve, though single readings can be large or run the other way. The list shows a part of the results. Where a call stands in place of a potency, no number is given.
Potency is read from the fitted curve at half-maximal effect.

The test can be described thus: IN Cell qHTS Assay for Inhibitors of the mTORC1 Signaling Pathway in MEF (Tsc2-/-, p53-/-) Cells: Sytravon. Also: nearly all actives have a fitted effect of over 60% in size. The following applies: phospho-rpS6 immunofluorescence, 24 h; series mostly up to 38.3 µM. The procedure, abridged:
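Tsc2-/-, p53-/- MEFs (empty-vector) treated with compound 24 h at 37 degree Celsius, then fixed and stained for phospho-rpS6 Ser235/236 (Alexa-488) plus Hoechst. Reported as % positive cells, thresholds set against 7.5 nM rapamycin and DMSO wells.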
(In qHTS, concentration-response curves come from the screen itself.)
With `CCC1CN(C(=O)N2CCC(C(=O)NCCN(CC)CC)CC2)c2ccccc2O1` (stereo not given), the Potency entry is “inactive”.

In the case of `O=C(NCCc1ccc(F)cc1)C(=O)NCC(c1cccs1)S(=O)(=O)c1ccc(Cl)cc1` (stereo not given), the Potency result is “inactive”. For `CCC(C)NC(=O)c1sc2nc(C)c(C(=O)Nc3ccc(C)cc3C)c(-c3ccc(Cl)cc3)c2c1N` (stereo not given), the Potency entry was “inactive”. For `COc1ccccc1CNC(=O)c1ccc2c(c1)CCN2S(=O)(=O)c1ccccc1` the value was “inactive”; for `CSc1ccccc1NC(=O)CCS(=O)(=O)c1nc(-c2cccs2)cc(C(F)(F)F)n1`, “inactive”. To `COc1ccc(-n2c(=O)c3ccc(C(=O)NCc4ccc(C)cc4)cc3n(CC(=O)Nc3ccc(F)cc3)c2=O)cc1` belongs 14.7 µM (active); to `CCCCN(CCCNC(=O)c1cc(Nc2ccc(OC)c(OC)c2)nc2ccccc12)Cc1ccccc1`, 2.33 µM (active). Turning to `Cc1ccc(CN2C(=O)C(O)(CC(=O)c3ccc(C)cc3)c3ccccc32)cc1` (stereo not given), the Potency is 16.5 µM (active). `CCOc1ccc(S(=O)(=O)Nc2cc(Cl)ccc2OC)c2cccnc12`: the Potency entry is “inactive”. For `CCC(C(=O)Nc1ccc(C)c(Cl)c1)n1c(=O)c(-c2ccccc2NC(C)=O)nc2ccccc21` (stereo not given), the Potency result was “inactive”. In the case of `CCOc1ccc(NC(=O)Cn2ccn(-c3ccc(F)c(F)c3)c(=O)c2=O)cc1`, the Potency entry is “inactive”. Take `CC(C)c1ccc(NC(=O)c2cc(S(=O)(=O)NCCc3ccccc3)ccc2F)cc1`: the Potency entry was “inactive”. On to `CCCCc1ccc(C(=O)Nc2ccc3nc(N4CCN(CC)CC4)cc(C)c3c2)cc1`, for which the Potency was 2.61 µM (active). For `COc1ccccc1CNC(=O)CCc1c(C)c2ccc(OC)c(C)c2oc1=O` the value was 1.47 µM (active); for `O=C(NCCCc1nc2ccccc2n1Cc1ccccc1F)c1ccco1`, “inactive”; for `COc1ccccc1Cc1nc2ccccc2nc1SCC(=O)N1CCCCC1`, “inactive”. For `Cc1nc(-c2ccc(F)cc2)sc1CCNC(=O)C(=O)Nc1ccc2c(c1)OCCO2`, the Potency entry was “inactive”. Consider `CCOc1ccc(OCC)c(NS(=O)(=O)c2ccc(-c3coc(C)n3)cc2)c1`, for which the Potency entry was “inactive”. For `CCc1ccc(NC(=O)CSc2nc3n[nH]c(C)c3c(=N)n2-c2ccc(C)cc2)cc1` the value was “inactive”; for `Cc1ccc(CN2CCCn3nc(C(=O)NCc4ccccc4Cl)cc3C2=O)cc1`, “inactive”; for `CCCN1C(=O)C(Cc2nc3ccccc3c(=O)n2CC)c2cc(Br)ccc21` (stereo not given), “inactive”. With `COc1ccc(NC(=O)CN2C(=O)C(=O)c3ccccc32)c(OC)c1`, the Potency entry was “inactive”. As for `CC(=O)c1ccc(N2CCN(C(=O)C3CCCN(S(=O)(=O)c4ccc(Br)s4)C3)CC2)cc1` (stereo not given), the Potency entry is “inactive”.

As for `COC(=O)c1c(-c2ccc(Cl)cc2)noc1N1CCN(c2cc(C)ccc2C)CC1`, the Potency result was “inactive”.

As for `CCCn1c(=O)sc2cc(NC(=O)c3ccc(OC)c(Br)c3)ccc21`, the Potency result was “inactive”. As to `O=C(NCC1CCN(Cc2cccc(F)c2)CC1)c1cc2ccc3cccnc3c2[nH]1`, the Potency result was “inactive”. Regarding `COc1ccc(S(=O)(=O)Nc2ccc3oc4c(c3c2)CCCC4)cc1`, the Potency result is “inactive”. As to `Fc1ccc(C2=NC(c3cccc(C(F)(F)F)c3)=Nc3ccccc3N2)cc1`, the Potency result was “inactive”.

On to `COc1ccc(S(=O)(=O)N(Cc2nc(-c3cccc(C)c3)no2)C2CCCCC2)cc1`, for which the Potency result is “inactive”. Take `COc1ccc(OC)c2sc(N(CCCN(C)C)C(=O)c3ccco3)nc12`: the Potency is 14.7 µM (active). For `COc1ccccc1Nc1c2c(nc3ccc(NC(=O)c4cccc(OC)c4OC)cc13)CCCC2`, the Potency is 5.85 µM (active). For `CCCCS(=O)(=O)c1nc(-c2ccc(Br)cc2)cc(-c2ccccc2)c1C#N`, the Potency is 3.29 µM (active). Consider `COc1ccc(-c2ccc(CCC(=O)O)n2-c2ccccc2O)cc1`, for which the Potency entry is “inactive”.

Turning to `Cc1ccc(S(=O)(=O)c2nc(-c3cccs3)oc2SCC(=O)Nc2cc(C)cc(C)c2)cc1`, the Potency was 16.5 µM (active). `COc1ccc(C2C(=O)N(C3CCCCCC3)CC(=O)N2CCc2ccccc2)cc1` (stereo not given): the Potency entry was “inactive”. `O=C(Nc1ccc(Br)cc1)c1ccc(F)c(S(=O)(=O)N2CCc3ccccc32)c1`: the Potency entry is “inactive”. Turning to `Cc1cn2c(=O)cc(COC(=O)c3ccc(NC(=O)COc4ccccc4C)cc3)nc2s1`, the Potency entry was “inactive”. For `O=S(=O)(c1ccccc1)n1nc(-c2ccc(Cl)cc2)nc1NCc1ccc(F)cc1`, the Potency entry is “inactive”. To `CCOc1ccc(-n2nc3ccc(NC(=O)c4ccc(-c5cccc(Cl)c5)o4)cc3n2)cc1` belongs 13.1 µM (active); to `Cc1cccc(C)c1NC(=O)Cn1c(=O)n(CCC(=O)NCc2ccccc2Cl)c(=O)c2sccc21`, “inactive”; to `CCOC(=O)c1nc(Nc2ccc(C(=O)OC(C)C)cc2)c2ccccc2n1`, “inactive”. As to `COc1ccc(-n2nnnc2C2CCN(S(=O)(=O)c3cc(Cl)ccc3OC)CC2)cc1`, the Potency result is “inactive”. As for `CCN(C(=O)CN1C(=O)c2ccccc2Sc2ccc(C(=O)OC)cc21)c1cccc(C)c1`, the Potency entry is “inactive”. As for `Cc1ccc(S(=O)(=O)N2CCc3cc(C(=O)Nc4ccc(C(F)(F)F)cc4)ccc32)cc1`, the Potency result was “inactive”. For the molecule `CCN(Cc1ccccc1)Cc1c(O)ccc2oc(C)c(C(=O)Nc3ccc(C)cc3C)c12`, the Potency entry is “inactive”.

As for `Cc1cccc(N2CCN(C(=O)Cn3nc(Cc4cccnc4)c4ccccc4c3=O)CC2)c1C`, the Potency entry was “inactive”.

Regarding `COc1ccc(-c2nnc(SCc3cc(=O)c4cc(C)cc(C)c4[nH]3)n2C)cc1`, the Potency is 18.5 µM (active).

Take `Cc1ccc(-n2c(=O)c3ccc(C(=O)NCc4ccco4)cc3n(Cc3ccc(Cl)cc3)c2=O)cc1`: the Potency was 16.5 µM (active). On to `CCc1c(C)nc2nc(-c3ccccc3)nn2c1NCc1ccc(C)cc1`, for which the Potency result was “inactive”. Consider `Cc1ccc(C)c(NC(=O)Cn2cc(C(=O)c3cccs3)c3ccccc32)c1`, for which the Potency entry is “inactive”. On to `CCOc1ccccc1CNC(=O)CCn1c(=O)c2cccn2c2ccc(F)cc21`, for which the Potency entry was “inactive”. In the case of `Cc1cc(C)c2c(=O)cc(CSCC(=O)Nc3nnc(C)s3)[nH]c2c1`, the Potency entry was “inactive”.

As for `CCOc1ccccc1CNC(=O)CCc1cn(C)c2ccccc12`, the Potency entry was “inactive”. `COc1ccc(N2CCN(Cc3nc(-c4ccc(C)cc4)no3)CC2)cc1`: the Potency result was “inactive”. Consider `CCCCN1C(=O)C(O)(CC(=O)c2ccc(CC)cc2)c2cc(Br)ccc21` (stereo not given), for which the Potency was 18.5 µM (active). For `COc1ccc(NC(=O)Cn2c(=O)n(CCCC(=O)NCc3ccccc3OC)c(=O)c3ccccc32)cc1Cl` the value was “inactive”; for `CCc1ccc2c(c1)-c1ccccc1S(=O)(=O)N2CC(=O)N1CCC(C)CC1`, “inactive”.

For `COc1ccccc1C(=O)Nc1ccc2nc(N3CCC(C)CC3)cc(C)c2c1`, the Potency result is “inactive”. Consider `Cc1ccc(CNC(=O)Cn2c(SCC(=O)Nc3ccc(F)cc3)nc3ccccc32)cc1`, for which the Potency is 5.21 µM (active). As to `CCc1ccc(NC(=O)C2CCCN(S(=O)(=O)c3c(C)noc3/C=C/N(C)C)C2)cc1` (stereo not given), the Potency entry was “inactive”.

Consider `CC1CCN(S(=O)(=O)c2ccc3nc(Nc4cccc(C(F)(F)F)c4)ccc3c2)CC1`, for which the Potency result is “inactive”. In the case of `COc1cccc(C2C(C(N)=O)=C(C)Nc3nc(CCCO)nn32)c1` (stereo not given), the Potency entry was “inactive”. To `COc1ccc(NC(=O)[C@H]2O[C@@H]3OC(C)(C)O[C@@H]3[C@H]3OC(C)(C)O[C@H]32)c(OC)c1` belongs “inactive”; to `CCc1ccc(-n2nc(C)c3c(C(=O)Nc4cc(OC)cc(OC)c4)cc(C)nc32)cc1`, “inactive”. For the molecule `COc1ccc(Cn2c(C(=O)O)c(CNCCc3cccs3)c3ccc(OC)cc32)cc1`, the Potency entry was “inactive”. Turning to `CCOC(=O)c1c(-c2ccccc2)oc2ccc(N(C(C)=O)S(=O)(=O)c3ccc(CC)cc3)cc12`, the Potency entry is “inactive”. For `CCN1CCN(c2cc(C)c3cc(NC(=O)/C=C/c4ccc(C)cc4)ccc3n2)CC1` the value was 5.21 µM (active); for `CCOc1cc(CNc2ccc(O)cc2)cc(Cl)c1OCc1ccccc1`, “inactive”; for `O=c1c2ccccc2n(Cc2cccc(F)c2)c(=O)n1Cc1ccccc1Cl`, “inactive”. For the molecule `Cc1ccc2onc(CC(=O)Nc3cccc(C(F)(F)F)c3)c2c1`, the Potency entry is “inactive”. With `O=C(Nc1ccc(C(F)(F)F)cc1)c1cc(S(=O)(=O)NC2CCCCC2)ccc1F`, the Potency result is “inactive”.

`COc1cc(C(=O)Nc2cc(C)c(O)c(-c3nc4ccccc4s3)c2)cc(OC)c1OC`: the Potency entry was “inactive”. Consider `Cc1cc(C)c(NC(=O)Cn2c(=O)n(CCC(=O)NCc3ccc4c(c3)OCO4)c(=O)c3ccccc32)c(C)c1`, for which the Potency result is “inactive”. For `COc1ccc2ncc3c(-c4ccc(C)c(C)c4)nn(CC(=O)Nc4ccccc4)c3c2c1` the value was “inactive”; for `Cc1cccc(CC(=O)Nc2ccc3nc(N4CCC(C)CC4)cc(C)c3c2)c1`, “inactive”; for `COc1ccc2nc(NC(=O)c3nc(S(=O)(=O)Cc4ccccc4)ncc3Cl)sc2c1`, 5.85 µM (active). For `COc1cccc(-n2c(SCc3cccc(C)c3)nc3c([nH]c4ccccc43)c2=O)c1` the value was “inactive”; for `CCCCOC(=O)c1ccc(NC(=O)Cc2coc3ccc(C(C)C)cc23)cc1`, “inactive”; for `O=C(CCCCn1c(=O)[nH]c2ccsc2c1=O)N1CCN(c2cccc(Cl)c2)CC1`, “inactive”.

As for `Nc1cc(=O)nc(SCC(=O)Nc2ccc(F)cc2)n1-c1ccc(Cl)cc1`, the Potency entry is “inactive”. Turning to `COc1ccc(OCc2nc3c4c(-c5ccccc5)c(-c5ccccc5)oc4ncn3n2)cc1`, the Potency is 4.14 µM (active). Regarding `COc1ccc(OC)c(NC(=O)CN2C(=O)COc3ccc(S(=O)(=O)NC4CCCC4)cc32)c1`, the Potency result is “inactive”.

For the molecule `Cc1ccc(NC(=O)c2ccc(F)c(S(=O)(=O)NCCc3ccccc3)c2)cc1F`, the Potency result is “inactive”. Consider `Cc1ccc(S(=O)(=O)c2nc(S(=O)(=O)c3ccccc3)sc2NCCCOC(C)C)cc1`, for which the Potency entry was “inactive”. On to `Cc1ccccc1C(=O)N1CCN(CCc2ccccn2)CC1`, for which the Potency entry is “inactive”. With `Cc1ccc(-c2csc(-c3cc4c([nH]c3=O)CC(c3ccccc3)CC4=O)n2)cc1` (stereo not given), the Potency entry was “inactive”. Turning to `CCc1ccc2oc(C(=O)N(Cc3cccc(Cl)c3)Cc3ccco3)c(C)c2c1`, the Potency entry was “inactive”.

Regarding `CC(C)(C)c1ccc(C(=O)N2CCCCC2CCN2CCCCC2)cc1` (stereo not given), the Potency result is “inactive”. Regarding `O=C(CC1(O)C(=O)N(Cc2ccccc2)c2ccc(Br)cc21)c1ccccc1` (stereo not given), the Potency was 16.5 µM (active).

Take `CCN(CC)c1cc(C)c2cc(NC(=O)c3ccccc3Cl)ccc2n1`: the Potency entry is “inactive”. To `COc1ccc(-c2nc(SCC(=O)Nc3c(C)cc(C)cc3C)n[nH]2)cc1` belongs “inactive”; to `CCOC(=O)c1c(NC(=O)c2nc(S(C)(=O)=O)ncc2Cl)sc(C(C)=O)c1C`, 5.85 µM (active). Regarding `COc1cc(CNc2ccc3c(c2)ncn3C(C)C)cc(OC)c1OC`, the Potency entry was “inactive”. Regarding `CCN1C(=O)C(O)(c2c(C)[nH]c3ccccc23)c2ccccc21` (stereo not given), the Potency result was “inactive”. For the molecule `Cc1cc(C)c2c(NC(=O)c3ccccc3Cl)c(C(=O)Nc3ccc(C)c(C)c3)sc2n1`, the Potency was 1.65 µM (active).
